Screening data (PubChem)
ASM inhibitor: Inhibitors of Secretory Acid Sphingomyelinase (S-ASM): qHTS; Sphingomyelin phosphodiesterase (Homo sapiens), P17405; placental ASM, HMU-PC fluorogenic substrate, 60 min; Potency, µM (top dose mostly 57.5 µM), for inactives: at the top dose activity change, negative = inhibition, usual class: inhibitors; 340,000 compounds, 0.006% hits; AID 504937, 2011; also: potency is read from the fitted curve at half-maximal effect
Target sequence (P17405 47-631 limits assumed): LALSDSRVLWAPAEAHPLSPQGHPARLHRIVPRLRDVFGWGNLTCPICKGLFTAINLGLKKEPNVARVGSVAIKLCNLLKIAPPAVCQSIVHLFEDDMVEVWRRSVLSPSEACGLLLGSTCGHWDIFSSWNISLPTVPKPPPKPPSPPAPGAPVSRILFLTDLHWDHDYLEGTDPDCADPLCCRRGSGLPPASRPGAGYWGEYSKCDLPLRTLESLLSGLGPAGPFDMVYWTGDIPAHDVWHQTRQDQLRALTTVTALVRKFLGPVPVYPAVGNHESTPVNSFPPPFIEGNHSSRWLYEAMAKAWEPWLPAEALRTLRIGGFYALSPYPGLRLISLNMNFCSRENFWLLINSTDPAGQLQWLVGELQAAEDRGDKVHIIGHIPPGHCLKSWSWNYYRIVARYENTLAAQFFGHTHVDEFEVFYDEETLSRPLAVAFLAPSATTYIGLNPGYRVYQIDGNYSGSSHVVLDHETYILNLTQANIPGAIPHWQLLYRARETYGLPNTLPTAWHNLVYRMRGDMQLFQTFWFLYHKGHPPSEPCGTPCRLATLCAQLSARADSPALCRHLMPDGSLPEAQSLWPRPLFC
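Steps: dispense placental human ASM, pin compound, wait 10 min at room temperature, add HMU-PC0 substrate at 9 uM final, incubate 60 min at 37 °C, add stop solution raising pH to 10, read fluorescence.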
TDP1 cell noCPT: qHTS for Inhibitors of human tyrosyl-DNA phosphodiesterase 1 (TDP1): qHTS in cells in absence of CPT; Potency, µM (series often up to 46.2 µM), for inactives: at the highest dose activity change, negative = growth inhibition, hits mostly inhibitors; DT40 Tdp1-/- hTDP1 cells, no CPT, ATP luminescence, 48 h; AID 686978, 2013; 420,000 compounds, 15% hits; also: potency is read from the fitted curve at half-maximal effect; % is scaled to controls: 0 for no effect and ±100 for the full control effect; nearly all actives have a fitted effect of over 55% in size
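Chicken DT40 Tdp1-/- cells complemented with human TDP1, screened without camptothecin (DMSO vehicle only), 400 cells/well. Compounds pin-transferred, cells incubated at 37 °C for at least 48 hr. Growth read as ATP-dependent luminescence (CellTiter-Glo, 30 min at RT).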
TGFb SMAD3 inh: qHTS for Inhibitors of TGF-b; HepG2 CAGA-GFP TGF-b/SMAD3 reporter, GFP fluorescence, 18 h; TGF-beta stimulated, 500 pg/mL final; Potency, µM (top dose mostly 46.1 µM), inactives show at the highest dose activity, negative = inhibition, hits mostly inhibitors; 410,000 compounds, 1.2% hits; AID 588855, 2011; also: potency is read from the fitted curve at half-maximal effect; % is scaled to controls: 0 for no effect and ±100 for the full control effect; nearly all actives have a fitted effect of over 65% in size
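GFP signal (ex488/em500-530) from TGF-beta-stimulated HEPG2 CAGA-GFP cells, 500 pg/mL final, 18 h at 37 degrees C in DMEM plus 1% FBS, normalized to unstimulated and DMSO-stimulated controls.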
HepG2 tox: qHTS for Inhibitors of TGF-b: Cytotox Counterscreen; Potency, µM (doses to about 46.1 µM), for the others: at the top dose activity change, negative = cytotoxicity, actives largely listed as cytotoxic; 410,000 compounds, 0.76% hits; HepG2 CAGA-GFP viability, ATP luminescence, 18 h; also: potency is read from the fitted curve at half-maximal effect
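HepG2 CAGA-GFP cells (1000/well, DMEM with 1% FBS) received compound, then TGF-beta at 500 pg/mL final, and were incubated 18 hours at 37 degrees C. Viability was read by CellTiter-Glo luminescence. Media-only wells were set as complete cell-killing and DMSO as no toxicity.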
IL1B secr inh: qHTS for Inhibitors of Inflammasome Signaling: IL-1-beta AlphaLISA Primary Screen; THP-1 LPS/ATP IL-1B secretion, AlphaLISA, 16 h; stronger effect = lower value; activity change, % at 57.5 µM; 360,000 compounds, 4.7% hits; in the data active = activity change below about -50%; inconclusive = mostly about -30% to -49%; also: % is scaled to controls: 0 for no effect and ±100 for the full control effect
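Secreted IL-1B measured by AlphaLISA bead assay after 16 h compound exposure of THP-1 cells; compounds (final up to 57.5 uM) added 1 h before LPS (250 ng/mL) and ATP (1.25 mM) stimulation; lower signal means less secretion.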
TDP1 cell CPT: qHTS for Inhibitors of human tyrosyl-DNA phosphodiesterase 1 (TDP1): qHTS in cells in presence of CPT; AID 686979, 2013; chicken DT40 Tdp1-/-;hTDP1 cells + 20 nM CPT, ATP luminescence, 48 h; Potency, µM (top dose mostly 46.2 µM), without a hit: top-dose activity change, negative = growth inhibition, actives largely listed as inhibitors; 420,000 compounds, 12% hits; also: potency is read from the fitted curve at half-maximal effect; % is scaled to controls: 0 for no effect and ±100 for the full control effect; nearly all actives have a fitted effect of over 55% in size
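Chicken DT40 Tdp1-/- cells stably complemented with human TDP1 were seeded at 400 cells/well in medium containing 20 nM camptothecin, exposed to pin-transferred compounds, and grown at 37 °C for at least 48 hr. Viability was read as ATP luminescence.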
Active calls of the source: *; i = inactive; ? = inconclusive; / = not tested or not shown; [ ] = another dose, or the depositor's remark. Most compounds without a hit are left out; they make up all but 19% or so of the library. Unless noted, calls follow the shape of the dose curve; as a rule, active = well fitted curve in the direction sought with a large enough effect; inconclusive = small, poorly fitted or top-dose-only effect, or another doubt; inactive = no such curve, though single readings can be large; an effect the other way counts as inactive or inconclusive.

SMILES	ASM inhibitor	TDP1 cell noCPT	TGFb SMAD3 inh	HepG2 tox	IL1B secr inh	TDP1 cell CPT
COc1ccc(C(Nc2ccc(S(=O)(=O)NCC3CCCO3)cc2)C(=O)NC(C)(C)C)cc1OC (stereo not drawn)	0.1%	5.8%	-4.7%	-0.4%	-13.2	-1.3%
CCOC(=O)COc1ccc2c3c(c(=O)oc2c1C)CCC3	5.7%	?	-0.1%	-17.6%	6.6	-3.0%
CN(C)CC(C)(O)c1ccc2c(c1)CN(Cc1cccn1-c1ncccn1)CCO2 (stereo not drawn)	/	-14.4%	/	/	/	4.3%[9.04 µM]
Cc1nc2cnc(N3CCNCC3)nc2n(CCC#N)c1=O	/	8.7%	/	/	/	1.2%
COc1ccc(Br)cc1CNC(=O)CCSCc1ccc(C)cc1	/	?	?	-30.6%	/	-28.2%
CC(C)(C)OC(=O)NCCCCCc1nnc(SCc2c(F)cccc2Cl)o1	1.0%	20.6µM*	-6.6%	-12.6%	-0.1	-24.1%
Cc1ccc(NC(=O)CCC(=O)N2CCSc3ccccc32)cc1Cl	/	?	-28.8%	-22.5%	/	16.4µM*
CC1Cc2nc(SCC(=O)N3CCCc4ccccc43)n(C)c(=O)c2S1 (stereo not drawn)	0.7%	13µM*	-25.2%	-22.5%	12.5	?
O=C(CCCCCn1c(=O)c2sccc2n(Cc2ccc(Cl)cc2)c1=O)NCc1ccc2c(c1)OCO2	/	?	1.7%	-22.6%	/	?
Cc1ccc(C)c2[nH]c(=O)c(CN(Cc3nnnn3C3CCCCC3)CC3CCCO3)cc12 (stereo not drawn)	-5.0%	23.1µM*	?	-58.6%	?	14.6µM*
CCOc1ccc(NC(=O)c2ccccc2O)cc1	-19.7%	?	18.8%	-24.4%	-18.1	-15.6%
O=C(O)c1ccc(NC(=S)NC(=O)c2cccc(COc3ccccc3)c2)cc1	-1.2%	3.3%	-2.0%	-25.6%	-54.5*	-26.4%
O=[N+]([O-])c1cc([N+](=O)[O-])c2cc3ccccc3nc2c1	-5.5%	0.517µM*	?	-2.3%	-102.0*	0.259µM*
COc1ccc(SCC(c2ccccc2)N2CCN(CC(C)C)CCC2=O)cc1 (stereo not drawn)	/	/	-23.3%	-29.0%	/	/
CCCCCC1NC(=O)NC1CCCCCC(=O)O (stereo not drawn)	4.9%	-4.9%	-4.8%	12.1%	1.9	-0.5%
Cc1occc1C(=O)NNC(=S)Nc1cccc([N+](=O)[O-])c1	0.7%	23.1µM*	?	-21.5%	28.7	?
Cc1ccc(N2C(=O)C3C4C=CC(CNC(=S)Nc5ccc(Cl)cc5)(O4)C3C2=O)cc1 (stereo not drawn)	-6.8%	23.1µM*	-28.3%	-3.1%	-19.0	?
Cc1ccc(OCC(=O)Nc2cccc(S(=O)(=O)N3CCCCCC3)c2)c([N+](=O)[O-])n1	2.7%	16.4µM*	?	-30.3%	-4.3	?
CCC[C@@H](CN1CCC[C@H]1CN1C(N)=NC[C@@H]1Cc1ccccc1)N1C[C@@H](Cc2ccccc2)N(CCCC2CCCC2)C1=N	0.3%	?	-23.9%	2.6%	-83.5*	?
CC(OC(=O)c1ccc(=O)n(Cc2ccccc2)n1)C(=O)Nc1cccc(Cl)c1 (stereo not drawn)	-13.5%	1.8%	-7.9%	-19.8%	13.4	-3.9%
COc1ccccc1S(=O)(=O)Cc1ccc(C(=O)N2CCN(c3cc(Cl)ccc3C)CC2)o1	/	8.2µM*	-14.9%	-26.2%	/	?
CCc1cccc(N(C(=O)c2csnn2)C(C(=O)NC2CCCCC2)c2cccnc2)c1 (stereo not drawn)	-1.2%	?	-15.6%	-1.2%	-3.1	-0.3%
CC(C)(C)OC(=O)N1CCC(c2c(C(=O)NCC3CCN(C4CCCC4)C3)cnn2-c2ccccc2)CC1 (stereo not drawn)	-2.1%	-11.1%	0.3%	-3.1%	-14.3	?
Cc1c(C(=O)NCC2COc3ccccc3O2)oc2ccc(S(=O)(=O)N3CCOCC3)cc12 (stereo not drawn)	-25.7%	?	-6.0%	-24.6%	-7.7	?
N#Cc1sc2nc(N3CCCCC3)c3c(c2c1N)CCCC3	58.6%	?	11.2µM*	-100.3%	-12.4	-23.5%
SMILES	ASM inhibitor	TDP1 cell noCPT	TGFb SMAD3 inh	HepG2 tox	IL1B secr inh	TDP1 cell CPT
COC(=O)C1=C(C)N(Cc2ccccc2)C(=NCc2cccc(Cl)c2)N[C@H]1c1ccccc1	-8.3%	20.6µM*	?	-96.0%	?	11.6µM*
COc1ccc(C(=O)/C=C2\C(=O)Nc3ccc(Br)cc32)cc1	-7.8%	18.4µM*	?	-42.9%	-98.6*	2.91µM*
Cc1ccc(CNC(=O)CC(C)S(=O)(=O)c2ccc3c(c2)NC(=O)CS3)o1 (stereo not drawn)	0.9%	?	-7.3%	-7.8%	-15.9	-33.2%
COC(CNC(=O)c1cccnc1)OC	1.7%	-1.1%	-2.3%	-1.3%	0.0	12.6%
CCOc1ccc(NC(=O)c2cc(Cl)nc3ccccc23)cc1	-4.1%	14.6µM*	2.8%	4.1%	32.3	?
CCC(=O)Nc1nonc1-c1nc2ccccc2n1CC(C)C	-6.6%	23.1µM*	4.0%	-7.3%	-19.9	23.1µM*
COc1ccc(C[C@](C)(N)C(=O)O)cc1OC	11.3%	2.31µM*	2.0%	-12.0%	3.1	-25.2%
CCC(=O)c1ccc(OCC(O)CNCc2ccc(F)cc2)cc1 (stereo not drawn)	5.7%	-35.0%	-12.8%	-39.5%	-11.5	-9.9%
CCOC(=O)C1(N(CC)CC)Sc2cc(C)ccc2NC1=O (stereo not drawn)	-3.4%	18.4µM*	?	-42.4%	35.0	16.4µM*
O=C(COc1ccc(Br)cc1CNCCCN1CCOCC1)Nc1ccccc1	1.9%	20.6µM*	-5.9%	-37.9%	-70.2*	16.4µM*
CCC1COCCS(=O)(=O)N1Cc1ccccc1F (stereo not drawn)	4.8%	-4.3%	-0.2%	2.7%	9.1	-21.6%
COc1cccc(NC(=O)N(C2CCCCC2)C(C)c2cccs2)c1 (stereo not drawn)	-1.0%	12.6µM*	17.7%	2.5%	1.5	10µM*
COc1ccc(C(=O)N(Cc2sccc2C)C2CCS(=O)(=O)C2)cc1Cl (stereo not drawn)	/	18.4µM*	/	-29.4%	/	?
COc1ccc(S[C@@H](CCN2CC[C@H](NC(=O)OCc3ccccc3)CCC2=O)c2ccccc2)cc1	-2.3%	23.1µM*	12.6µM*	-38.8%	-52.8*	18.4µM*
CCC(c1nc2ccccc2[nH]1)n1c(=O)c(-c2cccnc2)nc2ccccc21 (stereo not drawn)	/	-27.0%	/	/	-2.7	5.0%
Cc1ccc(-c2nc(=O)[nH]c3ccc(Br)cc23)cc1	123.4%	?	10.2%	-19.7%	-15.1	?
